Measurements: PubChem BioAssay (Tox21)
Results filed as inconclusive are left out. Values without a mark were called inactive. Activity calls are given as the source filed them. Calls follow the shape of the dose curve; as a rule, active = well fitted cell-killing curve with a large enough effect in the repeat runs; inconclusive = weak or mixed curves, or effect the other way; inactive = no such curve, though single readings can be large or run the other way. Where a SMILES comes first, the peptide text is derived from it.

Assay: qHTS assay to identify small molecule agonists of the farnesoid-X-receptor (FXR) signaling pathway - cell viability counter screen (AID 743218); also: nearly all actives have a fitted effect of over 45% in size
Settings: FXR-bla HEK293T viability, CellTiter-Glo luminescence, 16 h; series mostly up to 62.6 µM
Text: U.S. Tox21 Program National Center for Advancing Translational Sciences [NCATS] NIH Chemical Genomics Center [NCGC] U.S. Environmental Protection Agency [EPA] National Institutes of Environmental Health Sciences [NIEHS] National Toxicology Program [NTP] U.S. Food and Drug Administration [FDA] Tox21 Assay Overview: The farnesoid-X-receptor (FXR), a nuclear hormone receptor, is highly expressed in liver, intestine, kidney and adrenal cortex. Natural ligands of FXR are the bile acids (Cholic acid, Chenodeoxy cholic acid etc). FXR is an important regulator of diverse metabolic pathways, including the bile acid homeostasis, lipid and glucose metabolisms. FXR regulates the expression of target genes by binding either as a monomer or as a heterodimer with the retinoid X receptor (RXR). Numerous studies have reported that FXR exerts protective function during cholestasis, diabetes, liver regeneration, and cancer. To identify compounds that activate FXR signaling, GeneBLAzer FXR-UAS-bla HEK 293T cell line (Invitrogen, Carlsbad, CA) containing a beta-lactamase reporter gene under the control of a UAS response element was used to screen the Tox21 10K compound library. The cytotoxicity of the Tox21 compound library against the FXR-bla cell line was tested in parallel by measuring the cell viability using CellTiter-Glo assay in the same wells.
Tox21 Assay Protocol Summary: FXR-bla cells were dispensed at 5000 cells/5uL/well in 1536-well black wall/clear bottom plates using a Multidrop Combi (Thermo Fisher Scientific, Waltham, MA) dispenser. After the assay plates were incubated at 37 C and 5% CO2 for 5 h, 23 nL of compounds dissolved in DMSO, positive controls or DMSO only was transferred to the assay plate by a Pintool station (Kalypsys, San Diego, CA). The assay plates were incubated at 37C for 16 h. After 1 uL of LiveBLAzerTM B/G FRET substrate was added using a Bioraptr Flying Reagent Dispenser (FRD) workstation (Beckman Coulter, Indianapolis, IN), the plates were incubated at room temperature for 2 h, and fluorescence intensity was measured by an Envision plate reader (PerkinElmer, Shelton, CT). For cell viability readout that measures cytotoxicity, 4uL/well of CellTiter-Glo reagent was added into the assay plates using a Bioraptr FRD. After 30 min incubation at room temperature, the luminescence intensity in the plates was measured using a ViewLux plate reader (PerkinElmer).
% is scaled to controls: 0 for no effect and ±100 for the full control effect.

| Structure (SMILES) | outcome | viability change, negative = cytotoxic |
| --- | --- | --- |
| O=C(O)c1cc2ccccc2nc1C(=O)O | inactive | – |
| Cc1ccc(C)c([N+](=O)[O-])c1 | inactive | – |
| CCCC(CC)c1ccccc1 (stereo not given) | inactive | – |
| CSc1cnccn1 | inactive | – |
| CC(O)CC(C)O (stereo not given) | inactive | – |
| [O]=[Mo](=[O])=[O] | inactive | – |
| CC(=O)C1C(=O)C=C(C)OC1=O (stereo not given) | inactive | – |
| COc1ccc2c(c1)c1c3n2CCN(C)C3=NCC1 | inactive | – |
| c1ccc(-c2nn[nH]n2)cc1 | inactive | – |
| Nc1nnnn1-c1ccccc1 | inactive | – |
| CC(C)Cn1cnc2c1c(=O)n(C)c(=O)n2C | inactive | – |
| CC/C(C)=N\O[Si](C)(O/N=C(\C)CC)O/N=C(\C)CC | inactive | – |
| O=[N+]([O-])c1c(Cl)cc(Cl)cc1Cl | inactive | – |
| CC(C)c1ccc(C=O)cc1 | inactive | – |
| CCC(=O)Oc1ccc2c(c1)CC[C@@H]1[C@@H]2CC[C@@]2(C)[C@H]1C[C@@H](OC(=O)CC)[C@@H]2OC(=O)CC | inactive | – |
| Cc1c(N)cccc1Cl | inactive | – |
| CCC(C)C(=O)OCCc1ccccc1 (stereo not given) | inactive | – |
| CCC(=O)c1c(O)cc(O)cc1O | inactive | – |
| N[C@@H](Cc1ccc(O)cc1)C(=O)O | – | -2.1% [at 13.2 µM] |
| CC(CO)(CO)CO | inactive | – |

| Structure (SMILES) | outcome | viability change, negative = cytotoxic |
| --- | --- | --- |
| C=CCN1C[C@H](C(=O)N(CCCN(C)C)C(=O)NCC)C[C@@H]2c3cccc4[nH]cc(c34)C[C@H]21 | inactive | – |
| CC(=O)OC1CCCCC1C(C)(C)C (stereo not given) | inactive | – |
| CN(C)CCOC(=O)C(c1ccccc1)C1(O)CCCC1 (stereo not given) | inactive | – |
| CC(=O)N[C@@H](CO)C(=O)N[C@@H](CC(=O)O)C(=O)N[C@@H](CCCCN)C(=O)N1CCC[C@H]1C(=O)O (Ac-SDKP-OH) | inactive | – |
| Cn1nnc2c(C(N)=O)ncn2c1=O | inactive | – |
| C=CCCCCCCCCC(=O)OCCCC | inactive | – |
| CC1=NN(c2ccc(S(=O)(=O)O)cc2)C(=O)C1 | inactive | – |
| CC(C)C[C@@H]1[C@H](c2ccccc2)OC(=O)N1CCCN1CCCCCC1 | inactive | – |
| C/C=C(\C)C(=O)OCCc1ccccc1 | inactive | – |
| CCN(CC)CCN | inactive | – |
| CC(=O)CCC1=C(C)CCCC1(C)C | inactive | – |
| O=C(O)CNC(=O)CNC(=O)CNC(=O)CSC(=O)c1ccccc1 | inactive | – |
| COCCc1ccccn1 | inactive | – |
| CCCCOC(=O)[C@H](C)O | inactive | – |
| O=Cc1cc2ccccc2o1 | inactive | – |
| CC(=O)c1cc(C)oc1C | inactive | – |
| CCCCCc1cccc(=O)o1 | inactive | – |
| CCCCCCCCCCCCCCCCCC#N | inactive | – |
| CCCCCCCCCCCCCCC(=O)NC(CO)CCCCCCCCCCCCCC (stereo not given) | inactive | – |
| CCO | inactive | – |
